Sampled rows, rich in hits. Any-hit rate of the full collection: about 11%.
Pf growth 96h = P. falciparum growth inhibition at 96 hours. P. falciparum luciferase reporter growth, 96 h. Potency, µM (highest dose often 28.7 µM), actives largely listed as inhibitors. 6.9% of 320,000 active. AID 504834
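Infected RBCs, 2% Hct / 0.05% parasitemia final; luciferase-reporter P. falciparum; cpd 96 h, 37 C, 5% CO2; luciferase detection reagent; luminescence.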
AmpC inh detg = AmpC beta-lactamase inhibition with detergent present; P00811; 0.041% of 370,000 active; Potency, µM (top dose mostly 114 µM), actives largely listed as inhibitors; AmpC hydrolysis of nitrocefin, absorbance 480 nm, 0.01% Triton; further: nearly all actives have a fitted effect of over 25% in size
Target sequence (P00811 whole entry, looked up): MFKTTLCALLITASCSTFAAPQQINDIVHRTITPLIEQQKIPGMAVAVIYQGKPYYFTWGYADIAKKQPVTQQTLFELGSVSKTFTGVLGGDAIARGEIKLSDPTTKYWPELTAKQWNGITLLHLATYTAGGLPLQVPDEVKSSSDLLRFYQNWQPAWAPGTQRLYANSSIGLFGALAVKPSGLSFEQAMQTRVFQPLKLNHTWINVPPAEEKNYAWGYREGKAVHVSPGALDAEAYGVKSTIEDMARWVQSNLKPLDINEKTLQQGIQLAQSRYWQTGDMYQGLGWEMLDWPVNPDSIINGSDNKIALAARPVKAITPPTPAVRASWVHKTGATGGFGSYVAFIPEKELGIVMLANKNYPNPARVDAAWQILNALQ
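AmpC (5.3 nM in the dispensed reagent) in 20 mM phosphate pH 7.0 with 0.01% (detergent screen) or 0.0001% Triton X-100 was preincubated with compounds for 15 min at room temperature. Nitrocefin was then added from an 800 uM solution, and hydrolysis was followed at 480 nm.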
HCV inhibitor = HCV inhibition; Huh7.5.1 HCVcc-Cre infection, luciferase reporter, 44 h; Potency, µM (top dose mostly 41.8 µM), actives largely listed as inhibitors; 3.4% of 340,000 active; AID 651820
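Cells (1,000/well) were plated 4 h before compound, then infected with HCVcc-Cre virus (~0.5 moi). After 44 h further culture, infection was read as luciferase luminescence following a 15 min substrate incubation at room temperature.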
Pf growth 48h = inhibits P. falciparum growth in the first generation, 48 h | P. falciparum luciferase growth in erythrocytes, 48 h | Potency, µM (titrated, usually from 28.7 µM), hits mostly inhibitors | 5.9% of 310,000 active | AID 504832
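Parasite viability was followed by luminescence of a genomically integrated firefly luciferase. Cultures held 0.1% parasitemia at 2% hematocrit (final), incubated under 5% CO2 at 37 C.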
AMA1-RON2 inh = disrupts binding of P. falciparum AMA1 to RON2. AlphaScreen AMA1-biotinylated RON2 peptide binding. Potency, µM (top dose mostly 58.2 µM), usual class: inhibitors. 0.2% of 360,000 active; further: nearly all actives have a fitted effect of over 45% in size
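AMA1 (3D7) with his tag at 25 nM final met compounds first, then biotinylated RON2 peptide at 25 nM; detection used donor plus acceptor beads, 10 µg/mL apiece, read by AlphaScreen after 30 min at room temperature.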
AmpC no deterg = inhibitors of E. coli AmpC beta-lactamase without detergent; P00811; AmpC nitrocefin hydrolysis, absorbance 480 nm, 0.0001% Triton; Potency, µM (titrated, usually from 57.1 µM), usual class: inhibitors; 0.52% of 330,000 active; AID 485341; further: nearly all actives have a fitted effect of over 20% in size
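20 mM phosphate pH 7.0 + 0.01% (detergent screen) or 0.0001% Triton X-100; 5.3 nM AmpC reagent; cpd preinc 15 min RT; nitrocefin (800 uM stock) to start; A480 q20 s × 4 min; Activity was normalised to no-enzyme and no-compound control wells.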
Hits are given with their value; . = inactive; ? = inconclusive; / = not tested or not shown; ! = a repeat was not active; [ ] = dose if it differs, or a comment. The call rests on the fitted dose curve; in most records, active means well fitted curve in the direction sought with a large enough effect; inconclusive means small, poorly fitted or top-dose-only effect, or another doubt; inactive means no such curve, though single readings can be large; an effect the other way counts as inactive or inconclusive.

SMILES	Pf growth 96h	AmpC inh detg	HCV inhibitor	Pf growth 48h	AMA1-RON2 inh	AmpC no deterg
CN(C)c1nc(NCc2ccccc2)nc(N/N=C/c2ccc3c(c2)OCO3)n1	?	.	?	11.7µM	.	.
Cc1ccc(NC(=O)COC(=O)c2ccccc2Nc2ccccc2)cc1	.	.	.	.	.	25.1µM
O=c1[nH]c(NCc2ccccc2)nc2c1CCC2	15µM	.	.	.	.	.
Cc1nc(S(=O)(=O)Nc2ccccc2C(=O)NCC2CC2)cn1C	.	.	.	3.3µM	.	.
C#CCOCCOCCOCCNc1nc(N2CCN(C(=O)Cn3cc(CCCN=C(N)N)nn3)CC2)nc(N2CCN(C(=O)Cn3cc(CCCN=C(N)N)nn3)CC2)n1	0.033µM	?	.[8.37 µM]	?	/	.
COc1cccc(/C=N/NC(=O)c2c(C)nc3ccc(Br)cn23)c1O	.	.	4.5µM	12µM	?	.
C#CCOCCOCCOCCNc1nc(N2CCOCC2)nc(N2CCN(C(=O)Cn3cc(CCCN=C(N)N)nn3)CC2)n1	?	.	.[8.37 µM]	.	.	.
CC(C)N1CCN(Cc2ccc(OC3CCCC3)cc2)CC1CCO (stereo not drawn)	12µM	?	?	.	.	.
COc1ccccc1NS(=O)(=O)c1cccc(C(=O)NN)c1	.	.	.	.	.	.
CCN(CC)CC#CCC(C)(c1ccccc1)c1ccccc1	6.6µM	?	?	12µM	.	.
Cc1cc(C)c(NC(=O)CSc2nc3ccccc3c3nc(CCn4cncc4C)nn23)c(C)c1	/	.	/	/	/	/
COc1cccc(C(=O)Nc2ccc(C(=O)OCc3cc(=O)n4cc(C)sc4n3)cc2)c1	/	.	/	/	/	/
COc1ccc(OCC(=O)Nc2ccc3oc(=O)ccc3c2)cc1	.	.	.	?	.	.
Cn1c(SCc2nc3ccccc3c(=O)[nH]2)nc2ccccc21	.	.	.	.	.	.
COc1ccc2[nH]c3c(N4CCN(Cc5ccc6c(c5)OCO6)CC4)ncnc3c2c1	5.9µM	?	?	4.1µM	.	.
COc1ccc(-n2nnnc2C2CCN(S(=O)(=O)c3cccc(Cl)c3C)CC2)cc1	/	.	/	/	/	/
CC(=O)N1c2ccc(S(=O)(=O)N3CCN(c4ccc(C)cc4C)CC3)cc2CC1C (stereo not drawn)	/	.	/	/	/	/
COc1ccc(NC(=O)c2ccc(C)cc2Cl)c([N+](=O)[O-])c1	3.7µM	.	.	.	.	.
Cc1cc(C)c(S(=O)(=O)N2CCN(C(=O)c3cc(=O)[nH]c4ccccc34)CC2)c(C)c1	?	.	.	12µM	.	.
COC(=O)c1ccccc1NC(=S)NC(NC(=O)c1ccco1)C(Cl)(Cl)Cl (stereo not drawn)	.	.	.	.	.	.
CCC(=O)N/C(=N/c1nc(C)cc(C)n1)Nc1ccccc1	.	.	.	.	.	.
C#CCOCCOCCOCCNc1nc(N2CCN(C(=O)Cn3cc(CCO)nn3)CC2)nc(N2CCN(C(=O)[C@H]([C@@H](C)CC)n3cc(CCCN=C(N)N)nn3)CC2)n1	/	/	.	/	.	/
CCN(CC)CCn1c(=N)n(CCO)c2ccccc21	?	?	.	.	.	.
CCc1ccc(N(CC)C(=O)Cn2c(=O)oc3ccccc32)cc1	/	.	/	/	/	/
O=C(c1ccc(CSc2nc3ccncc3n2Cc2cccc(F)c2)cc1)N1CCCCC1	/	.	/	/	/	/
SMILES	Pf growth 96h	AmpC inh detg	HCV inhibitor	Pf growth 48h	AMA1-RON2 inh	AmpC no deterg
COc1cc2c(Nc3ccc(Br)cc3F)ncnc2cc1OCC1CCN(C)CC1	1.51µM	/	/	0.675µM	/	/
CCOc1ccccc1CNCc1c(C(=O)O)n(Cc2ccc(F)cc2)c2cc(C)ccc12	/	.	/	/	/	/
Nc1cccc(-n2nnnc2CN2CCOCC2)c1	10µM	.	.	.	.	.
Cc1ccccc1NC(=O)CSc1nc(-c2cccs2)nc2cc(=O)[nH]n12	.	.	/	?	/	.
COc1ccc(-c2noc(N3CCC(C(=O)N(C)c4ccccc4)CC3)n2)cc1	.	.	11.2µM	?	.	.
O=P(O)(O)CP(=O)(O)O	.	.	/	.	/	.
CN(C)CCCNC(=O)C(=O)Nc1ccc2c(c1)N(S(=O)(=O)c1cccs1)CCC2	?	?	8.9µM	9.3µM	.	.
COc1ccccc1NS(=O)(=O)c1ccc(C)c(C(=O)NC2CCN(Cc3ccccc3)CC2)c1	?	.	2.2µM	10µM	.	.
CCOc1ccc(-n2c(SC(C)C(=O)OC)nc3c([nH]c4ccccc43)c2=O)cc1 (stereo not drawn)	/	.	/	/	/	/
COc1cc(OC)c(NC(=O)c2ccc(F)cc2)cc1Cl	.	.	.	.	.	.
CC(C)(C)c1ccc(OCC(=O)Nc2c(C(=O)c3ccc(F)cc3)oc3ccccc23)cc1	/	.	/	/	/	/
CCc1noc(C)c1C(=O)N1CC(C)SC1=Nc1ccc(Cl)cc1 (stereo not drawn)	13µM	.	?	10µM	.[11.6 µM]	.
CCC(=O)N1c2ccccc2CC1C(=O)NCCCN1CCN(c2ccccc2)CC1 (stereo not drawn)	/	.	/	/	/	/
O=C(c1ccco1)N(Cc1cccnc1)c1nc2ccc(F)cc2s1	/	.	/	/	/	/
CCC(=O)Nc1ccc(N2CCN(C(=O)c3ccccc3C)CC2)cc1	/	.	?	.	.	.
COc1ccc(-n2c(SCC(=O)N3CCc4ccccc43)nc3c([nH]c4ccccc43)c2=O)cc1	/	.	/	/	/	/
COC(=O)c1cc2oc3ccccc3c2n1Cc1nc(-c2ccccc2Cl)oc1C	/	.	/	/	/	/
COc1ccc(S(=O)(=O)N2CCOCC2)cc1NC(=O)CCc1nc2ccccc2c(=O)[nH]1	.	.	.	.	.	.
CCN(Cc1cc(OC)c(OC)c(OC)c1)C(=S)Nc1cccc(SC)c1	10.4µM	.	?	?	.	.
CCOC(=O)N1CCC(N(C(=O)Nc2ccc(Cl)c(Cl)c2)C(C)CC)CC1 (stereo not drawn)	/	.	10µM!	?	.	.
Cc1cccc(NC(=O)c2oc3ccc(S(=O)(=O)N4CCOCC4)cc3c2C)c1C	.	.	10µM	4.7µM	.	.
COc1cccc(NC(=O)CSc2ccc(-c3sc(C)nc3C)nn2)c1	?	.	32µM	?	.	.
COc1ccc(NC(=O)c2cc(-c3ccncc3)nc3ccccc23)c(OC)c1	/	/	?	/	.	.
CCOc1cc(-c2sc(Nc3ccc(CC)cc3)n[n+]2-c2ccccc2)ccc1OC	?	.	.	10.4µM	.	.
Cc1cccc(NC(=S)NC2CCCCC2)n1	.	.	.	5.2µM	.	.
COc1cccc(C2C=C(c3ccc(Br)s3)Nc3ncnn32)c1OC (stereo not drawn)	2.3µM	.	.	?	.	.
COCCCNC(=O)c1ccc(CS(=O)(=O)c2ccc(Br)cc2)o1	.	?	.	/	.	.
CN(C)c1ccc(CNc2nc(-c3ccco3)nn2S(=O)(=O)c2ccc3ccccc3c2)cc1	/	.	/	/	/	/
CC(=O)c1ccc(NC(=O)CN(C)S(=O)(=O)c2cc3c(cc2Cl)NC(=O)CO3)cc1	/	.	/	/	/	/

High-throughput results: PubChem BioAssay, National Center for Advancing Translational Sciences (NCATS)
